The list is not random: actives were taken first. Their share in the collection is about 3.1%.
EPAC1 ag val: Validation qHTS for agonist of cAMP-regulated guanine nucleotide exchange factor 3 (EPAC1); EPAC1 Rap1b BODIPY-GDP exchange, fluorescence; Potency, µM, inactives show max response, positive = active, actives largely listed as activators; actives 1% (n = 16,000); further: nearly all actives have a fitted effect of over 70% in size
EPAC2 antag: Validation qHTS for antagonist of cAMP-regulated guanine nucleotide exchange factor 4 (EPAC2). Rap guanine nucleotide exchange factor 4 (Homo sapiens), Q8WZA2. EPAC2 Rap1B BODIPY-GDP exchange, fluorescence. Potency, µM (series often up to 112 µM), for inactives: top-dose activity, negative = inhibition, most hits filed as inhibitors. actives 1.7% (n = 16,000). AID 1645886, 2021;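 further: 100% = activation by cAMP agonist control; nearly all actives have a fitted effect of over 40% in size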
Target sequence (Q8WZA2 whole entry, looked up): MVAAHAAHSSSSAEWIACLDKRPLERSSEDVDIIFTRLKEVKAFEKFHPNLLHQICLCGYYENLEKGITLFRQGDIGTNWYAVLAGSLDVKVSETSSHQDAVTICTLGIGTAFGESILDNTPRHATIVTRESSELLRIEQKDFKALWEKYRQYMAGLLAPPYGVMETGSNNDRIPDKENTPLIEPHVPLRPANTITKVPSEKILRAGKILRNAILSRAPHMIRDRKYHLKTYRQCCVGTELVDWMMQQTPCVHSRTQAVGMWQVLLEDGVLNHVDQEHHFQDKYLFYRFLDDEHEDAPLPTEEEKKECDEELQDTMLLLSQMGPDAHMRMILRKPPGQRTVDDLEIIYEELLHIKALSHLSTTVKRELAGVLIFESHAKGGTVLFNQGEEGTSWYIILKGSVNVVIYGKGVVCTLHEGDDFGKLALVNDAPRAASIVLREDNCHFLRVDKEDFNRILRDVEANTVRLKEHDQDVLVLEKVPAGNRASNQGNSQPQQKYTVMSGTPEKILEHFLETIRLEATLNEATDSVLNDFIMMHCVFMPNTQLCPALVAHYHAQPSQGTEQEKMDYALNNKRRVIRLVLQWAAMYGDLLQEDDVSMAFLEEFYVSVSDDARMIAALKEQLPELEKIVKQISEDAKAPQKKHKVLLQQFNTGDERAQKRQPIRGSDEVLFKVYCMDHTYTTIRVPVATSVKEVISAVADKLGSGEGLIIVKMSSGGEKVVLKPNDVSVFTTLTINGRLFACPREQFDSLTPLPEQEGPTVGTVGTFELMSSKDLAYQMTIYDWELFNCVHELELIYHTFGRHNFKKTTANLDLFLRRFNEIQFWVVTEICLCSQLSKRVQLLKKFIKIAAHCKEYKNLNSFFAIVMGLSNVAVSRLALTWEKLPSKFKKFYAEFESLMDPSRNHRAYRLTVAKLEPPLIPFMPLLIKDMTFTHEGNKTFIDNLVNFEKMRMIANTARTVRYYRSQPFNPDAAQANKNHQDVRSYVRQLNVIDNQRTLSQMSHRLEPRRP
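Fluorescent exchange read-out: 100 nM EPAC2 with 250 nM RAP1B–BODIPY-GDP and 50 uM GDP; BODIPY-GDP release lowers fluorescence. Read at 480/540 nm every 5 min for 30 min at room temperature; normalized to 6.5 mM cAMP.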
An asterisk follows results filed as active; ! = not active in a repeat; [ ] = remark or other dose. The call rests on the fitted dose curve; in most records, active means well fitted curve in the direction sought with a large enough effect; inconclusive means small, poorly fitted or top-dose-only effect, or another doubt; inactive means no such curve, though single readings can be large; an effect the other way counts as inactive or inconclusive. Unless noted, on the % scale 0 is the no-effect control and ±100 the full control effect; potency means the concentration at half of the fitted maximal effect.

For COc1ccc2cc(CCC(C)=O)ccc2c1 the results were EPAC1 ag val -37% and EPAC2 antag 16µM*!.
For Cc1nc2ccccc2nc1CN1CCOc2ccc(C3(O)CCN(c4ccccc4F)CC3)cc2C1 the results were EPAC1 ag val 0% and EPAC2 antag -15%.
For O=C(O)[C@H](O)[C@@H](O)[C@H](O)[C@H](O)CO the results were EPAC1 ag val -15% and EPAC2 antag -10%.
Screening COc1ccc(C(=O)N2CCC3(CCN(Cc4cc(C(F)(F)F)cc(C(F)(F)F)c4)CC3)CC2)cc1 returned EPAC1 ag val -80% and EPAC2 antag 28µM*.
CC(c1ccon1)N(C)C(=O)c1cnn(-c2ncc3c(n2)-c2ccccc2CC3)c1C1CC1 (stereo not given) was read as EPAC1 ag val -5% and EPAC2 antag -37%.
`Cc1cc(N)c2cc(NC(=O)Nc3ccc4nc(C)cc(N)c4c3)ccc2n1` gave EPAC1 ag val 56µM* and EPAC2 antag 40µM*.
`COC(=O)c1c(C)c2c(c(C)c1O)OC(=O)c1c(C)c(Cl)c(O)c(Cl)c1O2` gave EPAC1 ag val -23% and EPAC2 antag 2.5µM*.
c1ccc2c(Cc3c[nH]c4ccccc34)c[nH]c2c1 was read as EPAC1 ag val 100µM* and EPAC2 antag inconclusive.
`C=CC(C)(C)c1[nH]c2ccccc2c1C1=C(O)C(=O)C(c2c[nH]c3c(CC=C(C)C)cccc23)=C(O)C1=O` gave EPAC1 ag val -14% and EPAC2 antag 45µM*.
`CCC(=O)OC(OP(=O)(CCCCc1ccccc1)CC(=O)N1C[C@H](C2CCCCC2)C[C@H]1C(=O)O)C(C)C` (stereo not given in full) gave EPAC1 ag val -36% and EPAC2 antag -26%.
`O=C1NC(=O)/C(=C/c2ccc3nccnc3c2)S1` gave EPAC1 ag val -8% and EPAC2 antag -12%.
Screening Cc1cnc(SCc2ccccn2)nc1C1CCCN(C(=O)c2noc3c2CCCC3)C1 (stereo not given) returned EPAC1 ag val -11% and EPAC2 antag inconclusive.
COc1cccc(C(=O)NCc2nc(-c3cccc(NC(=O)c4ccoc4C)c3)oc2C)c1OC was read as EPAC1 ag val 11% and EPAC2 antag -8%.
`CCCc1nc(C(C)(C)O)c(C(=O)OCc2oc(=O)oc2C)n1Cc1ccc(-c2ccccc2-c2nn[nH]n2)cc1` gave EPAC1 ag val -19% and EPAC2 antag -20%.
CCOC(=O)N1CCN(Cc2ccc3c(c2)CN(C(=O)c2cc(-c4ccccc4)on2)CCO3)CC1 was read as EPAC1 ag val 7% and EPAC2 antag -17%.
For COc1ccc(-c2nc3cc(C)ccc3cc2CN(C(=O)c2cccs2)C2CC2)cc1OC the results were EPAC1 ag val 24% and EPAC2 antag inconclusive.
`Cc1cccc(C)c1N(CCCc1cccnc1)C(=O)C(C)N` (stereo not given) gave EPAC1 ag val 13% and EPAC2 antag -3%.
Screening C[C@@H]1CN(Cc2ccc3c(c2)CN(Cc2nc(-c4ccccc4)cs2)CCO3)C[C@H](C)O1 returned EPAC1 ag val 10% and EPAC2 antag -7%.
Screening COCCn1c(=O)c(-c2cn(C)c3ccccc23)nc2cnc(N3CCOCC3)nc21 returned EPAC1 ag val -20% and EPAC2 antag -10%.
Screening O=C(O)[C@H](O)c1ccccc1 returned EPAC1 ag val -7% and EPAC2 antag -12%.
Screening CN(Cc1ccco1)c1ncnc2ccc(-c3cccnc3)cc12 returned EPAC1 ag val 11% and EPAC2 antag -9%.
For Cc1cc2nc(N3CCCN(Cc4cccn4-c4ncccn4)CC3)nc(C)c2cc1C the results were EPAC1 ag val 7% and EPAC2 antag -20%.
For O=C(NOCC1CC1)c1ccc(F)c(F)c1Nc1ccc(I)cc1Cl the results were EPAC1 ag val inconclusive and EPAC2 antag -15%.
CCCCC(=O)O[C@H]1CC[C@H]2[C@@H]3CCc4cc(O)ccc4[C@H]3CC[C@]12C was read as EPAC1 ag val -110% and EPAC2 antag 50µM*.
For CCCCCCCC(=O)CC[C@@H]1[C@@H](C/C=C\CCCC(=O)OC(C)C)[C@@H](O)C[C@H]1O the results were EPAC1 ag val -216% and EPAC2 antag inconclusive.
Screening Cc1ccc(O)c(N=Nc2ccccc2)n1 returned EPAC1 ag val -14% and EPAC2 antag 56µM*!.
Screening O=C1NC(=O)/C(=C/c2ccc(-c3ccc(F)cc3O)o2)S1 returned EPAC1 ag val -14% and EPAC2 antag 7.9µM*.
`Cc1[nH]cnc1C[C@H]1CCc2c(C)c3ccccc3n2C1=O` gave EPAC1 ag val -108% and EPAC2 antag 0%.
C[C@@H]1NC(=O)[C@@H](N)CNC(=O)[C@H](C2CCNC(N)=N2)NC(=O)/C(=C/NC(N)=O)NC(=O)[C@H](CNC(=O)C[C@@H](N)CCCN)NC1=O (stereo not given in full) was read as EPAC1 ag val 0% and EPAC2 antag 2%[56.6 µM].

Bioassay records as filed in PubChem BioAssay.
